The values that follow come from PubChem BioAssay AID1345085 (National Center for Advancing Translational Sciences (NCATS), 2018).

Inconclusive results are not listed. A number with no mark means an inactive call. Active and inactive are the calls of the source. Calls come from the whole dose curve; as a rule, active = well fitted cell-killing curve with a large enough effect; inconclusive = small, poorly fitted or top-dose-only effect, or effect the other way; inactive = no such curve, though single readings can be large or run the other way.
% is set by controls: 0 for no effect and ±100 for the full control effect; potency is the fitted concentration of half-maximal effect.

The experiment relates to Tov-21-G. In words: Confirmatory qHTS for gynecologic anti-cancer compounds from libraries of approved drugs and bioactive compounds. Note: nearly all actives have a fitted effect of over 55% in size. The conditions noted are these: gynecologic cancer cell panel viability, ATPlite luminescence, 48 h; series mostly up to 57.7 µM; activity change, negative = viability loss: at the top concentration. Put shortly:
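ATPlite luminescence read-out of cell viability; IC50 from 11-point 1:3 titrations, 57.5 uM to 0.977 nM, 48 h compound exposure at 37 C, 5% CO2. Cells seeded at 1,000/well 16 h before dosing.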
For `Cc1ccn(-c2ccc(-c3ncco3)cc2)c(=O)c1-c1ccc2nc(N)ncc2c1`, the Potency was 6.11 µM (active).

`COc1cc(Nc2c(C#N)cnc3cc(OCCCN4CCN(C)CC4)c(OC)cc23)c(Cl)cc1Cl`: the Potency is 1.72 µM (active).

On to `CN(NC(=O)CC(=O)NN(C)C(=S)c1ccccc1)C(=S)c1ccccc1`, for which the Potency is 0.153 µM (active).

Consider `NC1(c2ccc(-c3nc4ccn5c(=O)[nH]nc5c4cc3-c3ccccc3)cc2)CCC1`, for which the “activity change, negative = viability loss” value was -10.2%.

For `OCCNC1CCCc2c1[nH]c1ccc(-c3ccccc3)cc21` (stereo unspecified), the Potency is 27.3 µM (active).

Take `Cc1nc(N)ncc1-c1nc(N2CCOCC2)c2sc(C(C)(C)O)cc2n1`: the Potency is 1.53 µM (active).

For `CNC(=O)c1nn(C)c2c1C(C)(C)Cc1cnc(Nc3ccc(N4CCN(C)CC4)cc3)nc1-2`, the Potency is 0.122 µM (active).

Turning to `O=C1N(c2ccccc2)c2ccccc2C1(Cc1ccncc1)Cc1ccncc1`, the “activity change, negative = viability loss” value was 18.7%.

Turning to `CC(Oc1cc(-n2cnc3ccc(CN4CCN(C)CC4)cc32)sc1C(N)=O)c1ccccc1C(F)(F)F` (stereo unspecified), the Potency is 27.3 µM (active).

Turning to `CN(Cc1cnc2nc(N)nc(N)c2n1)c1ccc(C(=O)N[C@@H](CCC(=O)O)C(=O)O)cc1`, the “activity change, negative = viability loss” value is -25.3%.

Consider `Nc1ccc(C(=O)Nc2cccc(-c3nc(N4CCOCC4)c4oc5ncccc5c4n3)c2)cn1`, for which the Potency is 6.11 µM (active).

As for `CNC(=O)c1ccccc1Nc1nc(Nc2ccc(N3CCOCC3)cc2OC)ncc1Cl`, the Potency was 3.85 µM (active).

With `CN1CCCC(n2nc(Cc3ccc(Cl)cc3)c3ccccc3c2=O)CC1` (stereo unspecified), the Potency is 30.6 µM (active).

Take `COc1cccc2c1C(=O)c1c(O)c3c(c(O)c1C2=O)C[C@@](O)(C(=O)CO)C[C@@H]3O[C@H]1C[C@H](N)[C@H](O)[C@H](C)O1`: the Potency is 2.43 µM (active).

With `CCN(CC)CCCC(C)Nc1c2ccc(Cl)cc2nc2ccc(OC)cc12` (stereo unspecified), the Potency is 30.6 µM (active).

In the case of `CC(C)C[C@H](NC(=O)[C@H](CCc1ccccc1)NC(=O)CN1CCOCC1)C(=O)N[C@@H](Cc1ccccc1)C(=O)N[C@@H](CC(C)C)C(=O)[C@@]1(C)CO1`, the Potency is 2.17 µM (active).

As for `CC1(C)[C@@H](O)CC[C@]2(C)[C@H]3C(=O)C=C4[C@@H]5C[C@@](C)(C(=O)O)CC[C@]5(C)CC[C@@]4(C)[C@]3(C)CC[C@@H]12`, the “activity change, negative = viability loss” value was 17.3%.

With `c1cc(N[C@@H]2CCNC2)nc(-c2cnc3ccc(-c4cn[nH]c4)cn23)c1`, the Potency was 2.43 µM (active).

Turning to `CC[C@@]1(O)C(=O)OCc2c1cc1n(c2=O)Cc2cc3c(CN(C)C)c(O)ccc3nc2-1`, the Potency was 5.44 µM (active).

For the compound `CNc1nc(Nc2ccc(C(=O)N3CCOCC3)cc2OC)ncc1Cl`, the “activity change, negative = viability loss” value is -9.86%.

In the case of `CC(C)CC(=O)Nc1n[nH]c2c1CN(C(=O)C1CCN(C)CC1)C2(C)C`, the Potency was 3.85 µM (active).

Take `CNC1CCC(N(Cc2cccc(-c3ccncc3)c2)C(=O)c2sc3ccccc3c2Cl)CC1` (stereo unspecified): the Potency is 19.3 µM (active).

Regarding `Cc1cc(C2CCCCC2)n(O)c(=O)c1`, the Potency is 17.7 µM (active).

On to `CC(C)c1nn(-c2c(Cl)cccc2Cl)c2nc(Cc3ccc(OCCO)cc3)[nH]c(=O)c12`, for which the Potency was 0.0863 µM (active).

Regarding `Cc1ccc(C(=O)Nc2cccc(C(F)(F)F)c2)cc1-c1ccc2nc(NCCN3CCOCC3)ncc2c1`, the Potency is 4.85 µM (active).

`COc1cc(N2CCC(N(C)C)CC2)ccc1Nc1ncc(Cl)c(Nc2ccccc2P(C)(C)=O)n1`: the Potency was 1.72 µM (active).

Turning to `OC[C@H]1O[C@@H](n2cnc3c(=S)nc[nH]c32)[C@H](O)[C@@H]1O`, the “activity change, negative = viability loss” value is -22.2%.

For `CCN(CC)CCOc1ccc(/C(=C(\Cl)c2ccccc2)c2ccccc2)cc1`, the Potency was 126 µM (active).

As to `O=C(c1ccc(F)c(F)c1Nc1ccc(I)cc1F)N1CC(O)([C@@H]2CCCCN2)C1`, the Potency was 9.68 µM (active).

With `CCN1CCN(Cc2ccc(Nc3ncc(F)c(-c4cc(F)c5nc(C)n(C(C)C)c5c4)n3)nc2)CC1`, the Potency was 2.73 µM (active).

Regarding `Cc1nc(Nc2n[nH]c3c2CN(C(=O)NC(CN(C)C)c2ccccc2)C3(C)C)c2sccc2n1` (stereo unspecified), the Potency was 2.43 µM (active).
